These results are taken from PubChem BioAssay (NCI).

Structures are written as SMILES. Compounds without any hit were thinned out: in the full panel of roughly 83,000, 20% have a hit.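 In brief: 96-well plates, 48 h treatment, single concentration, percent growth endpoint.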 A number with no mark means an inactive call. Activity calls are given as the source filed them. The calls were made as follows: active = growth percent below 10; inactive = the rest.

Among the test systems are EKVX NSCLC; SN12C renal; UO-31 renal; TK-10 renal; ACHN renal; CAKI-1 renal; A498 renal; CCRF-CEM leukemia; MOLT-4 leukemia; SR leukemia.
Common to all, as to assay: NCI-60 one-dose screen, 48 h (100 = growth as untreated, 0 = no growth, -100 = all killed)
Holding throughout (conditions): 10 µM unless noted

For `Cc1cc(OC(=O)c2ccc([N+](=O)[O-])cc2)nc2[nH]c(=O)sc12`, the growth in the experiment on EKVX NSCLC is 92.1%; with SN12C renal, 101%; in the experiment on UO-31 renal, 82.1%; in the experiment on TK-10 renal, 103%; with ACHN renal it was 103%; with CAKI-1 renal, 91.5%. For the same compound, the growth with A498 renal is 104%; in the experiment on CCRF-CEM leukemia, 106%; with MOLT-4 leukemia it was 101%; with SR leukemia, 108%.

As to `CCN1C(=O)N(CC)C2C1NN=c1s/c(=C3\C(=O)N(C(C)C)c4ccccc43)c(=O)n12` (stereo not given), the growth is 31.5% in the experiment on EKVX NSCLC; 21.6% in the experiment on SN12C renal; 45.4% in the experiment on UO-31 renal; 56.5% with TK-10 renal; 25.4% with ACHN renal; 31.8% in the experiment on CAKI-1 renal. The growth is -2.49% (active) with A498 renal, 9.92% (active) in the experiment on CCRF-CEM leukemia, 13.8% in the experiment on MOLT-4 leukemia and 10.6% in the experiment with SR leukemia.

In the case of `COc1cccc2c1C=C1CCCCC3=Cc4c(OC)cccc4OC13O2`, the growth in the experiment on EKVX NSCLC was 60.5%; with SN12C renal, 49.5%; with UO-31 renal, 44.5%; with TK-10 renal, 74.7%; in the experiment with ACHN renal, 38.7%; in the experiment on CAKI-1 renal it was 47.8%. For the same compound, the growth in the experiment with A498 renal was 35.9%; in the experiment with CCRF-CEM leukemia, 27.9%; with MOLT-4 leukemia it was 29.1%; with SR leukemia it was 28.6%.

For `COC(=O)/C(CCC=C(C)C)=C1\[C@@H](OC(C)=O)C[C@@]2(C)[C@H]1C[C@@H](O)[C@H]1[C@@]3(C)CC[C@H](NCCO)[C@@H](C)[C@@H]3CC[C@@]12C`, the growth was 99.6% in the experiment with EKVX NSCLC; 105% with SN12C renal; 78.9% in the experiment on UO-31 renal; 115% with TK-10 renal; 97.3% in the experiment on ACHN renal; 91% in the experiment on CAKI-1 renal. In addition, the growth with A498 renal was 101%; with CCRF-CEM leukemia it was 101%; in the experiment with MOLT-4 leukemia it was 96.7%; in the experiment on SR leukemia, 98.3%.

`COc1ccc(Cn2cc(Cn3c(=O)c(-c4nc5ccccc5[nH]4)cc4ccccc43)nn2)c(OC)c1OC`: the growth was 30.8% in the experiment on EKVX NSCLC; 18.7% in the experiment with SN12C renal; 18.2% in the experiment with UO-31 renal; 33.9% in the experiment on TK-10 renal; 35% in the experiment on ACHN renal; 21.7% in the experiment on CAKI-1 renal. Further, the growth in the experiment with A498 renal is -27.4% (active); with CCRF-CEM leukemia, 22.6%; in the experiment on MOLT-4 leukemia it was 17.9%; in the experiment on SR leukemia, 21.8%.

As for `CC(C)C[C@H](C(=O)N[C@H](C(N)=O)C(C)C)N1CC=CCN(OCc2ccccc2)S1(=O)=O`, the growth is 114% [2.5 µM] in the experiment on EKVX NSCLC; 94.9% [2.5 µM] in the experiment on SN12C renal; 83.6% [2.5 µM] in the experiment on UO-31 renal; 102% [2.5 µM] in the experiment with TK-10 renal; 97.8% [2.5 µM] with ACHN renal; 99.4% [2.5 µM] in the experiment with CAKI-1 renal. Besides, the growth is 108% [2.5 µM] with A498 renal, 92.4% [2.5 µM] in the experiment with CCRF-CEM leukemia, 82.5% [2.5 µM] in the experiment with MOLT-4 leukemia and 93.4% [2.5 µM] with SR leukemia.

In the case of `COc1ccc(N(C)c2nc(N)nc3sc4c(c23)CCCC4)cc1`, the growth with EKVX NSCLC was 61%; with SN12C renal, 24.2%; in the experiment on UO-31 renal, 38.5%; with TK-10 renal, 45.1%; in the experiment on ACHN renal it was 26.7%; in the experiment with CAKI-1 renal it was 25.6%. The growth in the experiment on A498 renal is 0.565% (active); in the experiment on CCRF-CEM leukemia, 9.1% (active); with MOLT-4 leukemia it was 11.6%; in the experiment on SR leukemia it was 6.49% (active).

In the case of `CC(=S)NC(=O)C(=O)/C=C1/NC(=O)C(=O)S1`, the growth was 100% with EKVX NSCLC; 99.1% in the experiment with SN12C renal; 79.5% with UO-31 renal; 110% with TK-10 renal; 99.1% in the experiment with ACHN renal; 93.8% in the experiment with CAKI-1 renal. Further, the growth in the experiment on A498 renal was 103%; in the experiment on CCRF-CEM leukemia, 107%; in the experiment on MOLT-4 leukemia, 112%; in the experiment on SR leukemia, 107%.

As to `Nc1nc(-c2cnccn2)nn1-c1nc2ccccc2s1`, the growth was 94.6% in the experiment on EKVX NSCLC; 101% with SN12C renal; 99.6% in the experiment with UO-31 renal; 117% in the experiment with TK-10 renal; 108% in the experiment with ACHN renal; 96.8% in the experiment with CAKI-1 renal. For the same compound, the growth with A498 renal is 118%; with CCRF-CEM leukemia, 97.4%; in the experiment on MOLT-4 leukemia, 94.7%; with SR leukemia, 98.4%.

For the compound `O=C1/C(=C/c2ccc(O)cc2)COc2ccc(O)cc21`, the growth is 106% in the experiment on EKVX NSCLC; 96.7% in the experiment with SN12C renal; 87.5% with UO-31 renal; 115% in the experiment with TK-10 renal; 96.5% in the experiment on ACHN renal; 103% in the experiment with CAKI-1 renal. Also, the growth was 103% in the experiment on A498 renal, 76.7% in the experiment with CCRF-CEM leukemia, 93.7% in the experiment on MOLT-4 leukemia and 33% with SR leukemia.

In the case of `Nc1ccccc1-c1ccc(-c2ccc(Cl)cc2)c2c1[nH]c1ccccc12`, the growth was 70.6% in the experiment with EKVX NSCLC; 66.5% with SN12C renal; 26.1% with UO-31 renal; 84% with TK-10 renal; 75.2% in the experiment on ACHN renal; 50% with CAKI-1 renal. The growth in the experiment with A498 renal was 72.4%; in the experiment on CCRF-CEM leukemia, 37.4%; with MOLT-4 leukemia, 25.8%; in the experiment on SR leukemia it was 53.6%.

In the case of `O=C(NN1C(=O)CSC1c1ccc(Cl)cc1)c1[nH]c2ccc(F)cc2c1-c1ccccc1` (stereo not given), the growth was 49.3% with EKVX NSCLC; 44.1% with SN12C renal; 36.3% with UO-31 renal; 66.9% in the experiment with TK-10 renal; 43.8% in the experiment on ACHN renal; 32.1% with CAKI-1 renal. Moreover, the growth was 84.3% with A498 renal, 34.3% with CCRF-CEM leukemia, 34.1% in the experiment with MOLT-4 leukemia and 48.9% with SR leukemia.

Take `Nc1nc(-c2ccccc2Br)nn1-c1nc2ccccc2s1`: the growth with EKVX NSCLC was 92.2%; in the experiment on SN12C renal, 100%; in the experiment on UO-31 renal, 105%; with TK-10 renal, 118%; in the experiment on ACHN renal it was 98.3%; with CAKI-1 renal, 97.2%. In addition, the growth with A498 renal was 101%; in the experiment with CCRF-CEM leukemia, 101%; with MOLT-4 leukemia it was 88.3%; in the experiment on SR leukemia it was 81.5%.
